# From PubChem BioAssay (Tox21)
# Several values for one entry are separate records, joined by “and”; a condition that tells them apart may be missing. Equal values may be shown once. Inconclusive results are not listed. Where a call stands in place of a potency, no number is given. More than one record can exist for a structure, and the calls need not agree. Activity calls are given as the source filed them. Unless noted, the call rests on the fitted dose curve; in most records, active means well fitted curve in the direction sought with a large enough effect in the repeat runs; inconclusive means weak or mixed curves; inactive means no such curve, though single readings can be large; an effect the other way counts as inactive or inconclusive.
# Legend:
# [1] = qHTS assay to identify small molecule antagonists of the androgen receptor (AR) signaling pathway using the MDA cell line in the presence of 0.5 nM R1881 - cell viability counter screen (AID 1259242); further: nearly all actives have a fitted effect of over 45% in size; further: potency means the concentration at half of the fitted maximal effect
# Summary of the method: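 Cytotoxicity toward MDA-kb2 cells is measured by CellTiter-Fluor live-cell protease fluorescence after 16 hr compound exposure at 37C in the presence of 0.5 nM R1881 stimulator.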
# [2] = qHTS assay to identify small molecule HDAC inhibitors (AID 1259364); further: nearly all actives have a fitted effect of over 45% in size; further: potency means the concentration at half of the fitted maximal effect
# Summary of the method: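 Homogeneous cell-based luminescent assay of endogenous class I/II HDAC activity; HCT-116 cells, 2 h compound exposure, 30 min HDAC-Glo development at RT.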
# [3] = qHTS assay to identify small molecule HDAC inhibitors - cell viability counter screen (AID 1259365); further: series mostly up to about 92 µM; nearly all actives have a fitted effect of over 50% in size
# Summary of the method: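 To flag cytotoxic hits, 1,500 wild-type HCT-116 cells per well, plated the day before, receive test compounds for 2hr at 37 C before CellTiter-Glo reagent and a luminescence read.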
# [4] = qHTS assay to identify small molecule agonists of the sonic hedgehog signaling (Shh) pathway - cell viability counter screen (AID 1259366); further: nearly all actives have a fitted effect of over 50% in size; further: potency means the concentration at half of the fitted maximal effect
# Summary of the method: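 Fluorescence from CellTiter-Fluor reports live cells in this counter screen. NIH/3T3-derived Gli1-Luc reporter cells receive test compounds for 24hr at 37C; reagent goes in at 23hr.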
# [5] = qHTS assay to identify small molecule antagonists of the sonic hedgehog signaling (Shh) pathway - cell viability counter screen (AID 1259367); further: nearly all actives have a fitted effect of over 55% in size; further: potency means the concentration at half of the fitted maximal effect
# Summary of the method: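 NIH/3T3-derived Gli1-Luc reporter cells (2,000 per well) rested 4 hr at 37 C, then received DMSO compounds plus conditioned medium. After 23 hr of treatment, CellTiter-Fluor was added for 1 hr at 37C and fluorescence read.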
# [6] = qHTS assay to identify small molecule agonists of the sonic hedgehog signaling (Shh) pathway (AID 1259368; calls by dose curve;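 further: NIH/3T3-derived 3T3Gli1-Luc cells carrying a stable Gli1-driven firefly luciferase reporter; series mostly up to about 92 µM; nearly all actives have a fitted effect of over 15% in size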)
# Summary of the method: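 Steps: seed 3T3 Gli1-Luc cells, incubate 4 hr at 37 C, pin-transfer compounds in DMSO alongside a positive control, incubate 24 hr, add luciferase detection reagent, wait 30 min at room temperature, read luminescence.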
# [7] = qHTS assay to identify small molecule antagonists of the sonic hedgehog signaling (Shh) pathway (AID 1259369; calls by dose curve; further: nearly all actives have a fitted effect of over 45% in size; further: potency means the concentration at half of the fitted maximal effect)
# Summary of the method: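 Inhibition of Shh signalling is measured as reduced Gli1-response-element firefly luciferase output in an NIH/3T3-derived stable reporter clone stimulated with conditioned medium for 24hr.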
# [8] = target: Estrogen receptor beta (Homo sapiens) (UniProt Q92731); assay: qHTS assay to identify small molecule agonists of the estrogen receptor beta (ER-beta) signaling pathway (AID 1259377; active means well fitted activation curve with a large enough effect in the signal ratio in the repeat runs, not every such curve was filed as active; the % refers to the signal ratio)
# Summary of the method: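 Screening used GripTite ER-beta-UAS-bla cells held in 2% charcoal-stripped FBS medium. After overnight (16 hr) compound incubation at 37C, beta-lactamase activity was detected with a FRET substrate by fluorescence.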
# [9] = target: Estrogen receptor (Homo sapiens) (UniProt P03372); assay: qHTS assay to identify small molecule antagonists of the estrogen receptor alpha (ER-alpha) signaling pathway using the BG1 cell line in the presence of 0.1 nM 17-beta-estradiol (AID 1259244); further: nearly all actives have a fitted effect of over 50% in size
# Summary of the method: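 After 5 days in hormone-depleted medium (charcoal-stripped serum, no phenol red), VM7Luc4E2 cells were seeded, incubated 24 h, then co-treated with compound and 0.1 nM (final) estradiol for 22 h before luminescence detection.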
# Chain of Estrogen receptor beta (Homo sapiens) (Q92731 whole entry, looked up): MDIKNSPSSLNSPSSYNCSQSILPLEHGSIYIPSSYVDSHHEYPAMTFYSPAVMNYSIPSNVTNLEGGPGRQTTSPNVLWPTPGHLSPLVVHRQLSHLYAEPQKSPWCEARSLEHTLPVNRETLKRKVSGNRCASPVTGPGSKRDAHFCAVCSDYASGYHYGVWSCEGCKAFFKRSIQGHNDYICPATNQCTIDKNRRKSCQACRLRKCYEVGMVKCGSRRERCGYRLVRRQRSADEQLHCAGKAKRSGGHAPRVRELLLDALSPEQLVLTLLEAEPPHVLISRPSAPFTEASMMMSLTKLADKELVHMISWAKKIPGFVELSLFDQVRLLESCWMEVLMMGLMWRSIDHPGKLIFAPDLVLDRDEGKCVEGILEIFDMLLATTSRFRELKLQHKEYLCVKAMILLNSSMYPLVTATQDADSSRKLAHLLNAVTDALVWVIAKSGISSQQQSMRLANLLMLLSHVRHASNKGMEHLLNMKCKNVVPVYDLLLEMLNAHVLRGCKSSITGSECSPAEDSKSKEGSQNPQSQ
# Chain of Estrogen receptor (Homo sapiens) (P03372 whole entry, looked up): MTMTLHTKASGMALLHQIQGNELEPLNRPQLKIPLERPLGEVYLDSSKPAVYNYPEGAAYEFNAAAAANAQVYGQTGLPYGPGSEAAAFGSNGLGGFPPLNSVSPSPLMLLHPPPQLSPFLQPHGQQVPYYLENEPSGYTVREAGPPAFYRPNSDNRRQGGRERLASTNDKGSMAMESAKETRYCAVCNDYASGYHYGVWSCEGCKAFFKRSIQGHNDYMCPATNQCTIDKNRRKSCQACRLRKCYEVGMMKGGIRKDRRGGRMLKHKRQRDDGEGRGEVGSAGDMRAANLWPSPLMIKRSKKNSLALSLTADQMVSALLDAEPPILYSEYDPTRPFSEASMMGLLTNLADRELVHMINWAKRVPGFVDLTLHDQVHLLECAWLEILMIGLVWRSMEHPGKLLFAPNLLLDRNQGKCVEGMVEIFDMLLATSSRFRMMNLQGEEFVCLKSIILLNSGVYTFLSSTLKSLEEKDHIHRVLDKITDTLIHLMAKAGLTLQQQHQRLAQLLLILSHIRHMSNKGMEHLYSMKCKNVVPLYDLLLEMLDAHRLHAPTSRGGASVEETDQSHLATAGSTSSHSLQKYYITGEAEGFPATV
Compound,Potency [1],Potency [2],outcome [3],Potency [4],Potency [5],outcome [6],Potency [7],Potency [8],Potency [9]
CCCCC(CC)COC(C)=O (centres undefined),inactive,inactive,inactive,inactive,inactive,inactive,inactive,inactive,
CC(C)Cc1ccccc1,inactive,inactive,inactive,inactive,inactive,inactive,inactive,,
CS(=O)(=O)c1ccc([C@@H](O)[C@@H](CO)NC(=O)C(Cl)Cl)cc1,inactive,inactive,inactive,inactive,inactive,inactive,inactive,,
CCCCCCCCCCCCN,inactive,inactive,inactive,27.3 µM (active) and inactive,inactive,inactive,inactive,,
CN(CCOc1ccc(CC2SC(=O)NC2=O)cc1)c1ccccn1 (centres undefined),inactive,30.5 µM (active) and inactive,inactive,inactive,inactive,inactive,inactive,inactive,
Cc1ccc(C(=O)O)o1,inactive,inactive,inactive,inactive,inactive,inactive,inactive,inactive,
Oc1c(Cl)cc(Cl)c(Cl)c1Cl,inactive,inactive,inactive,inactive,inactive,inactive,48.6 µM (active),inactive,
COC(=O)Nc1nc2ccc(Sc3ccccc3)cc2[nH]1,inactive,inactive,inactive,inactive,8.63 µM (active),inactive,1.93 µM (active) and 2.66 µM (active),,
Nc1c(S(=O)(=O)O)cc(Br)c2c1C(=O)c1ccccc1C2=O,inactive and 24.3 µM (active),inactive,inactive,inactive and 30.6 µM (active),inactive and 27.3 µM (active),,inactive,inactive,inactive
CCCCCCC(C)(C)S,inactive,inactive,inactive,inactive,inactive,inactive,inactive,inactive,
O=S(=O)(Oc1ccc(Cl)cc1Cl)c1ccccc1,inactive,inactive,inactive,inactive,inactive,inactive,inactive,,
CN(C)c1cccc(O)c1,inactive,inactive,inactive,inactive,inactive,inactive,inactive,inactive,
Clc1ccc(Cl)c(Cl)c1Cl,inactive,inactive,inactive,inactive,inactive,inactive,inactive,inactive,
